Here are results for eight sequences from publication PMC11006913.

Positions count from the first letter of the chain named.

Holding throughout (assay): PBM; 200 nM protein, PBS
Common to all, as to settings: dsDNA, one strand shown

Assay [1] has as its target T1, SIX6 (Homo sapiens, UniProt O95475 114-200, L167I).
T1 sequence: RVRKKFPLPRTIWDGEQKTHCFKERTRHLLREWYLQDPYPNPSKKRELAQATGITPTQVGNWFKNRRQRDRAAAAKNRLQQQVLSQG

Assay [2] addresses T2, SIX6 (Homo sapiens, UniProt O95475 114-200, L143V).
T2 sequence: T1 sequence with L30V, I54L

Assay [3] has as its target T3, SIX6 (Homo sapiens, UniProt O95475 114-200, H141N).
T3 sequence: T1 sequence with H28N, I54L

Assay [4] addresses T4, SIX6 (Homo sapiens, UniProt O95475 114-200, T165P).
T4 sequence: T1 sequence with T52P, I54L

Assay [5] deals with T5, SIX6 (Homo sapiens, UniProt O95475 114-200, L167M).
T5 sequence: T1 sequence with I54M

The target of assay [6] is T6, SIX6 (Homo sapiens, UniProt O95475 114-200, L143M).
T6 sequence: T1 sequence with L30M, I54L

Assay [7] addresses T7, SIX6 (Homo sapiens, UniProt O95475 114-200, L143I).
T7 sequence: T1 sequence with L30I, I54L

Assay [8] concerns the target T8, SIX6 (Homo sapiens, UniProt O95475 114-200, T165G).
T8 sequence: T1 sequence with T52G, I54L

In assay [9] the target is T9, SIX6 (Homo sapiens, UniProt O95475 114-200, T139Q).
T9 sequence: T1 sequence with T26Q, I54L

For assay [10], the target named is T10, SIX6 (Homo sapiens, UniProt O95475 114-200, T165A).
T10 sequence: T1 sequence with T52A, I54L

Assay [11] has as its target T11, SIX6 (Homo sapiens, UniProt O95475 114-200, L167V).
T11 sequence: T1 sequence with I54V

The target of assay [12] is T12, SIX6 (Homo sapiens, UniProt O95475 114-200).
T12 sequence: T1 sequence with I54L

Assay [13] addresses T13, SIX6 (Homo sapiens, UniProt O95475 114-200, T165I).
T13 sequence: T1 sequence with T52I, I54L

Assay [14] deals with NKX3-2 (Homo sapiens, UniProt P78367 192-278, P234S).
Chain of NKX3-2 (Homo sapiens, UniProt P78367 192-278, P234S) (P78367 192-278 P234S): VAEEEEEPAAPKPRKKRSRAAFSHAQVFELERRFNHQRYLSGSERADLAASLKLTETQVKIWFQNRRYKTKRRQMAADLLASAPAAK
The target of assay [15] is NKX3-2 (Homo sapiens, UniProt P78367 192-278).
Chain of NKX3-2 (Homo sapiens, UniProt P78367 192-278) (P78367 192-278): as the sequence (P78367 192-278 P234S) above, with S43P counted along it

As for CTGGCGCC, the binding signal with SIX6 [1] was 8.88 upbm affinity estimate (log intensity, higher = more binding, comparable within an allelic series); in the assay with SIX6 [2], 8.96 upbm affinity estimate (log intensity, higher = more binding, comparable within an allelic series); with SIX6 [3] it was 8.82 upbm affinity estimate (log intensity, higher = more binding, comparable within an allelic series); in the assay with SIX6 [4], 9.1 upbm affinity estimate (log intensity, higher = more binding, comparable within an allelic series); with SIX6 [5] it was 8.85 upbm affinity estimate (log intensity, higher = more binding, comparable within an allelic series); with SIX6 [6], 8.93 upbm affinity estimate (log intensity, higher = more binding, comparable within an allelic series). Also, the binding signal with SIX6 [7] was 8.9 upbm affinity estimate (log intensity, higher = more binding, comparable within an allelic series); with SIX6 [8], 8.9 upbm affinity estimate (log intensity, higher = more binding, comparable within an allelic series); with SIX6 [9], 8.85 upbm affinity estimate (log intensity, higher = more binding, comparable within an allelic series); with SIX6 [10] it was 8.87 upbm affinity estimate (log intensity, higher = more binding, comparable within an allelic series); with SIX6 [11], 8.8 upbm affinity estimate (log intensity, higher = more binding, comparable within an allelic series); with SIX6 [12], 8.82 upbm affinity estimate (log intensity, higher = more binding, comparable within an allelic series). For the same sequence, the binding signal with SIX6 [13] is 8.87 upbm affinity estimate (log intensity, higher = more binding, comparable within an allelic series); in the assay with NKX3-2 [14] it was 10.6 upbm affinity estimate (log intensity, higher = more binding, comparable within an allelic series); in the assay with NKX3-2 [15], 10.5 upbm affinity estimate (log intensity, higher = more binding, comparable within an allelic series).

With ACGATAGT, the binding signal was 10.4 upbm affinity estimate (log intensity, higher = more binding, comparable within an allelic series) with SIX6 [1]; 10 upbm affinity estimate (log intensity, higher = more binding, comparable within an allelic series) with SIX6 [2]; 10.4 upbm affinity estimate (log intensity, higher = more binding, comparable within an allelic series) with SIX6 [3]; 9.75 upbm affinity estimate (log intensity, higher = more binding, comparable within an allelic series) in the assay with SIX6 [4]; 10 upbm affinity estimate (log intensity, higher = more binding, comparable within an allelic series) in the assay with SIX6 [7]; 10.5 upbm affinity estimate (log intensity, higher = more binding, comparable within an allelic series) with SIX6 [8]. Also, the binding signal was 10.6 upbm affinity estimate (log intensity, higher = more binding, comparable within an allelic series) with SIX6 [9]; 10.4 upbm affinity estimate (log intensity, higher = more binding, comparable within an allelic series) with SIX6 [10]; 10.3 upbm affinity estimate (log intensity, higher = more binding, comparable within an allelic series) with SIX6 [11]; 10.4 upbm affinity estimate (log intensity, higher = more binding, comparable within an allelic series) in the assay with SIX6 [12]; 10.3 upbm affinity estimate (log intensity, higher = more binding, comparable within an allelic series) with SIX6 [13].

As for GGCCCCGA, the binding signal was 9 upbm affinity estimate (log intensity, higher = more binding, comparable within an allelic series) in the assay with SIX6 [1]; 8.8 upbm affinity estimate (log intensity, higher = more binding, comparable within an allelic series) in the assay with SIX6 [2]; 8.92 upbm affinity estimate (log intensity, higher = more binding, comparable within an allelic series) in the assay with SIX6 [3]; 8.86 upbm affinity estimate (log intensity, higher = more binding, comparable within an allelic series) in the assay with SIX6 [4]; 8.96 upbm affinity estimate (log intensity, higher = more binding, comparable within an allelic series) in the assay with SIX6 [5]; 8.93 upbm affinity estimate (log intensity, higher = more binding, comparable within an allelic series) with SIX6 [6]. The binding signal with SIX6 [7] is 8.91 upbm affinity estimate (log intensity, higher = more binding, comparable within an allelic series); with SIX6 [8], 9.02 upbm affinity estimate (log intensity, higher = more binding, comparable within an allelic series); with SIX6 [9], 9.12 upbm affinity estimate (log intensity, higher = more binding, comparable within an allelic series); with SIX6 [10] it was 8.81 upbm affinity estimate (log intensity, higher = more binding, comparable within an allelic series); in the assay with SIX6 [11], 8.95 upbm affinity estimate (log intensity, higher = more binding, comparable within an allelic series); with SIX6 [12], 8.99 upbm affinity estimate (log intensity, higher = more binding, comparable within an allelic series). Further, in the assay with SIX6 [13], the binding signal is 8.84 upbm affinity estimate (log intensity, higher = more binding, comparable within an allelic series).

As to AGATCCTC, the binding signal is 10.5 upbm affinity estimate (log intensity, higher = more binding, comparable within an allelic series) with SIX6 [1]; 9.98 upbm affinity estimate (log intensity, higher = more binding, comparable within an allelic series) with SIX6 [2]; 10.3 upbm affinity estimate (log intensity, higher = more binding, comparable within an allelic series) with SIX6 [3]; 9.64 upbm affinity estimate (log intensity, higher = more binding, comparable within an allelic series) with SIX6 [4]; 10.5 upbm affinity estimate (log intensity, higher = more binding, comparable within an allelic series) with SIX6 [6]; 9.91 upbm affinity estimate (log intensity, higher = more binding, comparable within an allelic series) in the assay with SIX6 [7]. Besides, the binding signal with SIX6 [9] was 10.6 upbm affinity estimate (log intensity, higher = more binding, comparable within an allelic series); with SIX6 [10] it was 10.4 upbm affinity estimate (log intensity, higher = more binding, comparable within an allelic series); with SIX6 [11] it was 10.2 upbm affinity estimate (log intensity, higher = more binding, comparable within an allelic series); with SIX6 [12], 10.4 upbm affinity estimate (log intensity, higher = more binding, comparable within an allelic series).

In the case of AGTATATC, the binding signal was 11 upbm affinity estimate (log intensity, higher = more binding, comparable within an allelic series) in the assay with SIX6 [1]; 10.3 upbm affinity estimate (log intensity, higher = more binding, comparable within an allelic series) with SIX6 [2]; 10.9 upbm affinity estimate (log intensity, higher = more binding, comparable within an allelic series) in the assay with SIX6 [3]; 9.93 upbm affinity estimate (log intensity, higher = more binding, comparable within an allelic series) in the assay with SIX6 [4]; 10.8 upbm affinity estimate (log intensity, higher = more binding, comparable within an allelic series) with SIX6 [5]; 10.9 upbm affinity estimate (log intensity, higher = more binding, comparable within an allelic series) in the assay with SIX6 [6]. For the same sequence, the binding signal was 10.3 upbm affinity estimate (log intensity, higher = more binding, comparable within an allelic series) in the assay with SIX6 [7]; 10.9 upbm affinity estimate (log intensity, higher = more binding, comparable within an allelic series) in the assay with SIX6 [8]; 11 upbm affinity estimate (log intensity, higher = more binding, comparable within an allelic series) with SIX6 [9]; 10.8 upbm affinity estimate (log intensity, higher = more binding, comparable within an allelic series) in the assay with SIX6 [10]; 10.7 upbm affinity estimate (log intensity, higher = more binding, comparable within an allelic series) in the assay with SIX6 [11]; 10.8 upbm affinity estimate (log intensity, higher = more binding, comparable within an allelic series) in the assay with SIX6 [12]. For the same sequence, in the assay with SIX6 [13], the binding signal is 10.9 upbm affinity estimate (log intensity, higher = more binding, comparable within an allelic series).

In the case of GATACCGA, the binding signal was 10.5 upbm affinity estimate (log intensity, higher = more binding, comparable within an allelic series) in the assay with SIX6 [1]; 9.92 upbm affinity estimate (log intensity, higher = more binding, comparable within an allelic series) with SIX6 [2]; 10.4 upbm affinity estimate (log intensity, higher = more binding, comparable within an allelic series) with SIX6 [3]; 9.38 upbm affinity estimate (log intensity, higher = more binding, comparable within an allelic series) in the assay with SIX6 [4]; 10.1 upbm affinity estimate (log intensity, higher = more binding, comparable within an allelic series) in the assay with SIX6 [5]; 9.98 upbm affinity estimate (log intensity, higher = more binding, comparable within an allelic series) with SIX6 [7]. The binding signal is 10.6 upbm affinity estimate (log intensity, higher = more binding, comparable within an allelic series) in the assay with SIX6 [8]; 10.6 upbm affinity estimate (log intensity, higher = more binding, comparable within an allelic series) in the assay with SIX6 [9]; 10.5 upbm affinity estimate (log intensity, higher = more binding, comparable within an allelic series) with SIX6 [10]; 10.5 upbm affinity estimate (log intensity, higher = more binding, comparable within an allelic series) in the assay with SIX6 [12].

On to AGATAGGG, for which the binding signal with SIX6 [1] was 10.1 upbm affinity estimate (log intensity, higher = more binding, comparable within an allelic series); with SIX6 [2], 9.56 upbm affinity estimate (log intensity, higher = more binding, comparable within an allelic series); with SIX6 [3], 10.1 upbm affinity estimate (log intensity, higher = more binding, comparable within an allelic series); with SIX6 [4], 9.33 upbm affinity estimate (log intensity, higher = more binding, comparable within an allelic series); in the assay with SIX6 [7], 9.71 upbm affinity estimate (log intensity, higher = more binding, comparable within an allelic series); in the assay with SIX6 [8] it was 10.3 upbm affinity estimate (log intensity, higher = more binding, comparable within an allelic series). The binding signal was 10.4 upbm affinity estimate (log intensity, higher = more binding, comparable within an allelic series) with SIX6 [9]; 10.1 upbm affinity estimate (log intensity, higher = more binding, comparable within an allelic series) in the assay with SIX6 [10]; 10 upbm affinity estimate (log intensity, higher = more binding, comparable within an allelic series) with SIX6 [12].

With CGCAGAGC, the binding signal was 8.98 upbm affinity estimate (log intensity, higher = more binding, comparable within an allelic series) with SIX6 [1]; 8.91 upbm affinity estimate (log intensity, higher = more binding, comparable within an allelic series) in the assay with SIX6 [2]; 8.85 upbm affinity estimate (log intensity, higher = more binding, comparable within an allelic series) in the assay with SIX6 [3]; 9 upbm affinity estimate (log intensity, higher = more binding, comparable within an allelic series) with SIX6 [4]; 8.82 upbm affinity estimate (log intensity, higher = more binding, comparable within an allelic series) with SIX6 [5]; 8.9 upbm affinity estimate (log intensity, higher = more binding, comparable within an allelic series) with SIX6 [6]. Besides, the binding signal with SIX6 [7] is 8.9 upbm affinity estimate (log intensity, higher = more binding, comparable within an allelic series); with SIX6 [8] it was 8.85 upbm affinity estimate (log intensity, higher = more binding, comparable within an allelic series); with SIX6 [9], 8.88 upbm affinity estimate (log intensity, higher = more binding, comparable within an allelic series); with SIX6 [10] it was 8.97 upbm affinity estimate (log intensity, higher = more binding, comparable within an allelic series); in the assay with SIX6 [11], 9.02 upbm affinity estimate (log intensity, higher = more binding, comparable within an allelic series); in the assay with SIX6 [12], 8.83 upbm affinity estimate (log intensity, higher = more binding, comparable within an allelic series). Besides, the binding signal with SIX6 [13] was 8.83 upbm affinity estimate (log intensity, higher = more binding, comparable within an allelic series); in the assay with NKX3-2 [14], 10.6 upbm affinity estimate (log intensity, higher = more binding, comparable within an allelic series); with NKX3-2 [15], 10.6 upbm affinity estimate (log intensity, higher = more binding, comparable within an allelic series).
